# PMC12529666, “Dysregulation of AGO2-miRNA dynamics underlies the AGO2-associated Lessel–Kreienkamp syndrome”
# Positions count from the first letter of the chain named.
# B1: ACGTCTTG (ssRNA)
# RNA 1: GAGUUCUACAGUCCGACGAUCCCAACACGUCUUGCACCUGGAAUUCUCGGGUGCCAA
# RNA 2: UGGAGUGUGACAAUGGUGUUUG
# DNA 1: GATCGTCGGACTGTAGAACTC
# DNA 2: TTGGCACCCGAGAATTCCA
# modifications: constant regions annealed to DNA blockers; guide miR-122 5' phosphate
# B2: GTACTCTG (ssRNA)
# RNA 1: B1 RNA 1 with A27G, C28U, G29A, U30C, C31U, U32C
# RNA 2: UGGAGUGUGACAAUGGUGUUUG
# DNA 1: GATCGTCGGACTGTAGAACTC
# DNA 2: TTGGCACCCGAGAATTCCA
# modifications: constant regions annealed to DNA blockers; guide miR-122 5' phosphate
# B3: ATATCCTA (ssRNA)
# RNA 1: B1 RNA 1 with C28U, G29A, U32C, G34A
# RNA 2: UGGAGUGUGACAAUGGUGUUUG
# DNA 1: GATCGTCGGACTGTAGAACTC
# DNA 2: TTGGCACCCGAGAATTCCA
# modifications: constant regions annealed to DNA blockers; guide miR-122 5' phosphate
# B4: GTACCCCG (ssRNA)
# RNA 1: B1 RNA 1 with A27G, C28U, G29A, U30C, U32C, U33C
# RNA 2: UGGAGUGUGACAAUGGUGUUUG
# DNA 1: GATCGTCGGACTGTAGAACTC
# DNA 2: TTGGCACCCGAGAATTCCA
# modifications: constant regions annealed to DNA blockers; guide miR-122 5' phosphate
# B5: GCACCTTG (ssRNA)
# RNA 1: B1 RNA 1 with A27G, G29A, U30C
# RNA 2: UGGAGUGUGACAAUGGUGUUUG
# DNA 1: GATCGTCGGACTGTAGAACTC
# DNA 2: TTGGCACCCGAGAATTCCA
# modifications: constant regions annealed to DNA blockers; guide miR-122 5' phosphate
# B6: ATACTCTG (ssRNA)
# RNA 1: B1 RNA 1 with C28U, G29A, U30C, C31U, U32C
# RNA 2: UGGAGUGUGACAAUGGUGUUUG
# DNA 1: GATCGTCGGACTGTAGAACTC
# DNA 2: TTGGCACCCGAGAATTCCA
# modifications: constant regions annealed to DNA blockers; guide miR-122 5' phosphate
# B7: GTACTTCG (ssRNA)
# RNA 1: B1 RNA 1 with A27G, C28U, G29A, U30C, C31U, U33C
# RNA 2: UGGAGUGUGACAAUGGUGUUUG
# DNA 1: GATCGTCGGACTGTAGAACTC
# DNA 2: TTGGCACCCGAGAATTCCA
# modifications: constant regions annealed to DNA blockers; guide miR-122 5' phosphate
# B8: ACGTTCCG (ssRNA)
# RNA 1: B1 RNA 1 with C31U, U32C, U33C
# RNA 2: UGGAGUGUGACAAUGGUGUUUG
# DNA 1: GATCGTCGGACTGTAGAACTC
# DNA 2: TTGGCACCCGAGAATTCCA
# modifications: constant regions annealed to DNA blockers; guide miR-122 5' phosphate
# B9: ATATCTCG (ssRNA)
# RNA 1: B1 RNA 1 with C28U, G29A, U33C
# RNA 2: UGGAGUGUGACAAUGGUGUUUG
# DNA 1: GATCGTCGGACTGTAGAACTC
# DNA 2: TTGGCACCCGAGAATTCCA
# modifications: constant regions annealed to DNA blockers; guide miR-122 5' phosphate
# B10: ATACTTCG (ssRNA)
# RNA 1: B1 RNA 1 with C28U, G29A, U30C, C31U, U33C
# RNA 2: UGGAGUGUGACAAUGGUGUUUG
# DNA 1: GATCGTCGGACTGTAGAACTC
# DNA 2: TTGGCACCCGAGAATTCCA
# modifications: constant regions annealed to DNA blockers; guide miR-122 5' phosphate
# B11: ACATTTCG (ssRNA)
# RNA 1: B1 RNA 1 with G29A, C31U, U33C
# RNA 2: UGGAGUGUGACAAUGGUGUUUG
# DNA 1: GATCGTCGGACTGTAGAACTC
# DNA 2: TTGGCACCCGAGAATTCCA
# modifications: constant regions annealed to DNA blockers; guide miR-122 5' phosphate
# B12: ATGTCCCG (ssRNA)
# RNA 1: B1 RNA 1 with C28U, U32C, U33C
# RNA 2: UGGAGUGUGACAAUGGUGUUUG
# DNA 1: GATCGTCGGACTGTAGAACTC
# DNA 2: TTGGCACCCGAGAATTCCA
# modifications: constant regions annealed to DNA blockers; guide miR-122 5' phosphate
# B13: ATACCTCG (ssRNA)
# RNA 1: B1 RNA 1 with C28U, G29A, U30C, U33C
# RNA 2: UGGAGUGUGACAAUGGUGUUUG
# DNA 1: GATCGTCGGACTGTAGAACTC
# DNA 2: TTGGCACCCGAGAATTCCA
# modifications: constant regions annealed to DNA blockers; guide miR-122 5' phosphate
# B14: ACATTTTG (ssRNA)
# RNA 1: B1 RNA 1 with G29A, C31U
# RNA 2: UGGAGUGUGACAAUGGUGUUUG
# DNA 1: GATCGTCGGACTGTAGAACTC
# DNA 2: TTGGCACCCGAGAATTCCA
# modifications: constant regions annealed to DNA blockers; guide miR-122 5' phosphate
# Legend:
# Test in all cases: RNA Bind-n-Seq (nitrocellulose filter binding and sequencing); miR-122 guide loaded in AGO2; 60 min incubation; 30 mM Tris pH 8.0, 100 mM potassium acetate, 2 mM magnesium acetate, 0.5 mM TCEP, 0.005% NP-40, 0.01 mg/ml yeast tRNA; 3 nM AGO2-miR-122, 100 nM RNA library; 60; high values mean tight binding
# Settings in all cases: protein: recombinant; tags: His6 (N-terminal, pFastBac HTA)
# AGO2 L192P = AGO2 L192P (Homo sapiens, UniProt Q9UKV8 1-859, L192P;S387D;S824A;S828D;S831D;S834A)
# Chain of AGO2 L192P (Q9UKV8 whole entry L192P/S387D/S824A/S828D/S831D/S834A): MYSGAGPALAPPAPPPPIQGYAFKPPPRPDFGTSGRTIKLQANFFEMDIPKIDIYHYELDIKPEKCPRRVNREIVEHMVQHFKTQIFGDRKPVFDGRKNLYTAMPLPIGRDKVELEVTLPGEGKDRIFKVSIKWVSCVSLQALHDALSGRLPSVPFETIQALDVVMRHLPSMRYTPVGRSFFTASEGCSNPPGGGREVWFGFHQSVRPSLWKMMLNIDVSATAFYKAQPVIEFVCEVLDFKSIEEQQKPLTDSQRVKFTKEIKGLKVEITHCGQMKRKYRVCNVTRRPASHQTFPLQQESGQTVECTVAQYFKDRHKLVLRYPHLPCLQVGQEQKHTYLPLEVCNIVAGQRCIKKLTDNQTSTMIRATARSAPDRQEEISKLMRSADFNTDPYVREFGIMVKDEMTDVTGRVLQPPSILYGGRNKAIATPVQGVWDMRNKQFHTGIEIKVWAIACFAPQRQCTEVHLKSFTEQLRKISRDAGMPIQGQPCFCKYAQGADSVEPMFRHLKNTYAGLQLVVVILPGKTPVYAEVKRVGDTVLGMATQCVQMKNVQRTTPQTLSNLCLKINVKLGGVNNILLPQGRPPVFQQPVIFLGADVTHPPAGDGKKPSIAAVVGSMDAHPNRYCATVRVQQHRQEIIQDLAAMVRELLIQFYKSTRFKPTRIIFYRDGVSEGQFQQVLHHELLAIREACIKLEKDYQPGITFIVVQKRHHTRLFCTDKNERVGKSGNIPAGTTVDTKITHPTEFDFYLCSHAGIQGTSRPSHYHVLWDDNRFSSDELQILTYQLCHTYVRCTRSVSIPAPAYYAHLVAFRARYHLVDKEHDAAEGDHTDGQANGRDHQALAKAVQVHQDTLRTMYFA
# Outline: (§1)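 Fold enrichment is each target's read fraction divided by its read fraction in the input library. Sf9 insect cells expressed His-tagged AGO2 from baculovirus; the protein was loaded with a synthetic guide RNA and purified by Ni-NTA and a biotinylated capture oligo. The bound RNA was extracted, reverse-transcribed, barcode-amplified and sequenced on Illumina.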
# AGO2 A367P = AGO2 A367P (Homo sapiens, UniProt Q9UKV8 1-859, A367P;S387D;S824A;S828D;S831D;S834A)
# Chain of AGO2 A367P (Q9UKV8 whole entry A367P/S387D/S824A/S828D/S831D/S834A): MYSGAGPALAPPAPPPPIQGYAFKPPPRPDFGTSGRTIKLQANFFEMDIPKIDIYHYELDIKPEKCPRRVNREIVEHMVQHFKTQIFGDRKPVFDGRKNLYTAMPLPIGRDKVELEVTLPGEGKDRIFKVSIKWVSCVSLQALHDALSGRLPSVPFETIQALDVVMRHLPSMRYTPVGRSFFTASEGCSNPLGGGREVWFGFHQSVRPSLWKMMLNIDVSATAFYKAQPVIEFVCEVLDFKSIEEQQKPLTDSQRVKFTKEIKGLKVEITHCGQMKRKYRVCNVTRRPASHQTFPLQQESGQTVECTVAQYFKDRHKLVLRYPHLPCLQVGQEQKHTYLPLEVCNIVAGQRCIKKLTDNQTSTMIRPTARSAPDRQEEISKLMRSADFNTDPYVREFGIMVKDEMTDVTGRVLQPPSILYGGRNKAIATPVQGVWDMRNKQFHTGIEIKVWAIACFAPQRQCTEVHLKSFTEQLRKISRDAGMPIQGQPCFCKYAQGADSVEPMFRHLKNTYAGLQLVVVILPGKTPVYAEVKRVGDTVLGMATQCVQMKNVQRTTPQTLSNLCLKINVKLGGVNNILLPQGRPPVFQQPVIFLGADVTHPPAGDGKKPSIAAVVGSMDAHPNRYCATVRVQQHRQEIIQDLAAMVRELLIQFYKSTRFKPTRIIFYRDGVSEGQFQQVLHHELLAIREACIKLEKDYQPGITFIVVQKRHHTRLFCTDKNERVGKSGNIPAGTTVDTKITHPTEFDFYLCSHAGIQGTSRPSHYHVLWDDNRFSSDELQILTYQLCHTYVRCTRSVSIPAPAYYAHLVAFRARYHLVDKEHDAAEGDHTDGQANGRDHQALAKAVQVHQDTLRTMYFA
# Outline: as §1
# AGO2 T357M = AGO2 T357M (Homo sapiens, UniProt Q9UKV8 1-859, T357M;S387D;S824A;S828D;S831D;S834A)
# Chain of AGO2 T357M (Q9UKV8 whole entry T357M/S387D/S824A/S828D/S831D/S834A): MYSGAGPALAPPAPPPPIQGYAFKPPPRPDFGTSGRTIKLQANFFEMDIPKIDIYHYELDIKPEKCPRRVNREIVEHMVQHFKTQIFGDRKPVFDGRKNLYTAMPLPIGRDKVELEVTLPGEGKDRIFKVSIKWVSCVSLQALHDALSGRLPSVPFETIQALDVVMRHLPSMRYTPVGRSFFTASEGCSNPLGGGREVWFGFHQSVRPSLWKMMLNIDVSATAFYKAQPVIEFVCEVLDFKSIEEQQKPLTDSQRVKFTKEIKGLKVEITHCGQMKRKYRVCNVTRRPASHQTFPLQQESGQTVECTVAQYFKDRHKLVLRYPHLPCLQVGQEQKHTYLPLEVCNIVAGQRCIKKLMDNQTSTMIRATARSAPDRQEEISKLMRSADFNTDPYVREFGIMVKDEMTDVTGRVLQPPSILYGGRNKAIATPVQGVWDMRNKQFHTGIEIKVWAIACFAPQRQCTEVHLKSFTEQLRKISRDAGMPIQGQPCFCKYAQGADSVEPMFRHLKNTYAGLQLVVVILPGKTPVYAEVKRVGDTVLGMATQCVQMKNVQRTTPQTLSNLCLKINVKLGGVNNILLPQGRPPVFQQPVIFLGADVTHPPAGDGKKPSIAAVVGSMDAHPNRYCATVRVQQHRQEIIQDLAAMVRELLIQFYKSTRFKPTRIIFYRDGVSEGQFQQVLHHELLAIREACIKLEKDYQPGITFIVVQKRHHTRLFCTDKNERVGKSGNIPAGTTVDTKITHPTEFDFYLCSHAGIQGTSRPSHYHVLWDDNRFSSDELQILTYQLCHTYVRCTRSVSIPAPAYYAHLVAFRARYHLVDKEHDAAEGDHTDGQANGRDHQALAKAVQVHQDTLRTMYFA
# Outline: as §1
Binder,binding signal (AGO2 L192P),binding signal (AGO2 A367P),binding signal (AGO2 T357M)
B1,0.319 fold enrichment over input,0.134 fold enrichment over input,0.501 fold enrichment over input
B2,0.332 fold enrichment over input,0.134 fold enrichment over input,0.423 fold enrichment over input
B3,0.467 fold enrichment over input,0.17 fold enrichment over input,0.569 fold enrichment over input
B4,0.358 fold enrichment over input,0.123 fold enrichment over input,0.475 fold enrichment over input
B5,0.387 fold enrichment over input,0.154 fold enrichment over input,0.503 fold enrichment over input
B6,0.349 fold enrichment over input,0.134 fold enrichment over input,0.504 fold enrichment over input
B7,0.351 fold enrichment over input,0.13 fold enrichment over input,0.538 fold enrichment over input
B8,0.361 fold enrichment over input,0.128 fold enrichment over input,0.44 fold enrichment over input
B9,0.351 fold enrichment over input,0.124 fold enrichment over input,0.398 fold enrichment over input
B10,0.406 fold enrichment over input,0.138 fold enrichment over input,0.509 fold enrichment over input
B11,0.421 fold enrichment over input,0.151 fold enrichment over input,0.514 fold enrichment over input
B12,0.319 fold enrichment over input,0.125 fold enrichment over input,0.416 fold enrichment over input
B13,0.339 fold enrichment over input,0.127 fold enrichment over input,0.409 fold enrichment over input
B14,0.41 fold enrichment over input,0.143 fold enrichment over input,0.537 fold enrichment over input
